Screening data (PubChem)
Giardia FBPA inh: inhibitors of Giardia lamblia fructose-1,6-bisphosphate aldolase | purified Giardia FBPA | Potency, µM (highest dose often 59.6 µM), inactives show at the highest dose activity, negative = inhibition, usual class: inhibitors | hit rate 0.71% among 290,000; also: potency is read from the fitted curve at half-maximal effect; % is scaled to controls: 0 for no effect and ±100 for the full control effect; nearly all actives have a fitted effect of over 55% in size
Target sequence (A8B2U2 whole entry, looked up): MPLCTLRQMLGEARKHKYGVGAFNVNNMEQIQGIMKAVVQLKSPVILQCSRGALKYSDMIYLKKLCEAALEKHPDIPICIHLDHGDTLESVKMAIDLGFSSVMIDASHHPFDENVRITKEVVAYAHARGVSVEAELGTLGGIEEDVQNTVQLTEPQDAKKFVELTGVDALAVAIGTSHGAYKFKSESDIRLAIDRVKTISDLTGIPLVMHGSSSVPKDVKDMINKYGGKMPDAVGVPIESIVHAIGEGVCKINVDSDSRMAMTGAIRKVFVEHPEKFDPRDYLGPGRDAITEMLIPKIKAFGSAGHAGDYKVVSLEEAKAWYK
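40 nM FBPA preincubated 10 min at RT with compound (up to 57.5 uM final), then substrate plus GAPDH/TPI/NAD/arsenate coupling and diaphorase/resazurin added. Fluorescence read after 20 min at RT, 525/598 nm.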
NS1 inh: blocks influenza NS1 protein function | hit rate 0.4% among 270,000 | Potency, µM (highest dose often 46.1 µM), without a hit: at the highest dose activity, positive = more growth; calls by dose curve; also: potency is read from the fitted curve at half-maximal effect; actives are rising curves; nearly all actives have a fitted effect of over 50% in size
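In this qHTS, NS1 from influenza A is expressed in budding yeast, where it slows growth. Cells are switched from glucose to 2% galactose medium (pH 6.0, -URA), treated with compound, and growth recovery is read at OD600.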
Cycloheximide cs: counter-screen for Shiga toxin inhibitors: cycloheximide protein synthesis inhibition. cell reporter, cycloheximide protein synthesis inhibition counterscreen. max response, %. hit rate 12% among 300,000; in the data active = max response mostly above about 13%, no sharp cut-off; inactive = mostly below about 14%; also: read at 38.3 µM for the half of the compounds with a filed dose; 0% is about no effect
Pf growth 48h: inhibits P. falciparum growth in the first generation, 48 h. AID 504832. P. falciparum luciferase growth in erythrocytes, 48 h. hit rate 5.9% among 310,000. Potency, µM (top dose mostly 28.7 µM), for the others: at the highest dose activity change, negative = inhibition, most hits filed as inhibitors; also: potency is read from the fitted curve at half-maximal effect; % is scaled to controls: 0 for no effect and ±100 for the full control effect
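Read-out is firefly luciferase luminescence from an integrated reporter in P. falciparum, so falling signal marks reduced parasite growth. Infected erythrocytes were at 2% hematocrit and 0.1% parasitemia (final) in Albumax-supplemented RPMI 1640.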
Pf growth 96h: P. falciparum growth inhibition at 96 hours; P. falciparum luciferase reporter growth, 96 h; Potency, µM (highest dose often 28.7 µM), for the others: at the top dose activity change, negative = inhibition, hits mostly inhibitors; hit rate 6.9% among 320,000; AID 504834; also: potency is read from the fitted curve at half-maximal effect; % is scaled to controls: 0 for no effect and ±100 for the full control effect
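Parasite growth measured via integrated firefly luciferase reporter in P. falciparum. Infected erythrocytes at 2% hematocrit, 0.05% parasitemia final were treated 96 hours at 37 C under 5% CO2, and luminescence was read.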
Shiga inhibitor: blocks Shiga toxin action in Vero cells; Vero cells, Shiga toxin protein synthesis inhibition reporter; inhibition, % at 38.7 µM; hit rate 9.2% among 290,000; AID 2315; in the data active = inhibition mostly above about 28%, no sharp cut-off; inactive = mostly below about 43%; also: 0% is about no effect
* hit, by the source's call; ? = inconclusive; · = no result given; [ ] = dose if it differs, or a comment. The list is not random: actives were taken first. Their share in the collection is about 21%. Unless noted, calls follow the shape of the dose curve; as a rule, active = well fitted curve in the direction sought with a large enough effect; inconclusive = small, poorly fitted or top-dose-only effect, or another doubt; inactive = no such curve, though single readings can be large; an effect the other way counts as inactive or inconclusive.

SMILES	Giardia FBPA inh	NS1 inh	Cycloheximide cs	Pf growth 48h	Pf growth 96h	Shiga inhibitor
CC(C)[C@@H](Br)C(=O)NCC(=O)O	·	0%	·	·	·	·
O=C(Nc1cccc(S(=O)(=O)C(F)F)c1)c1ccc(Cl)c(S(=O)(=O)N2CCOCC2)c1	-3%	20%	10	9.3µM*	·	-9
O=C(CSc1nnnn1-c1ccccc1)NC(=O)Nc1ccc2c(c1)OCCO2	11%	1%	56*	158%	119%	76*
CCN=C(N)CSS(=O)(=O)O	·	-2%	·	·	·	·
Cc1onc(-c2ccccc2Cl)c1C(=O)N1CCN(c2ccc(F)cc2)CC1	8%	8%	-2	-22%	-3%	-5
Fc1ccc(CSc2nnc(-c3cccnc3)o2)cc1	0%	-31%	17*	88%	5%	31
COc1ccccc1NC(=O)C1CCCN(S(=O)(=O)c2ccc(-n3cnnn3)cc2)C1 (stereo not drawn)	·	4%	-12	?	40%	-13
CN(C(=O)CSc1nc(C2CC2)n(-c2ccccc2)n1)C1CCS(=O)(=O)C1 (stereo not drawn)	·	·	·	30%	31%	·
Cc1cc(C)cc(-n2c(C)cc(/C=N/NC(=O)CN(c3c(C)cccc3C)S(C)(=O)=O)c2C)c1	-18%	10%	7	?	·	-15
Cc1ccc(-c2ccc(/C=N/NC(=O)c3ccccc3O)o2)cc1	1%	-1%	13	0.59µM*	0.83µM*	38
COc1cc(C#Cc2c(-c3cncn3C)n(C)c3ccc(-c4cnc(OC)nc4)cc23)cc(OC)c1	·	·	·	?	2.6µM*	·
CN(Cc1ccccc1)C(=O)CCC1CCN(S(=O)(=O)N(C)C)CC1	4%	17%	-3	6%	?	-6
Cc1noc(NS(=O)(=O)c2ccc(N/C=C\C(=O)c3cccs3)cc2)c1C	26%	-9%	43*	11%	-14%	94*
COc1cc(CNCCO)cc(Cl)c1OCc1ccc(Cl)cc1Cl	-8%	-3%	-1	10µM*	-2%	-3
COC(CNC(=O)c1ccc2c3c(onc13)-c1ccccc1C2=O)OC	?	-3%	35*	42%	8%	75*
Nc1nc2c(ncn2[C@@H]2O[C@H](CO)[C@@H](O)[C@H]2O)c(=O)[nH]1	9%	·	·	·	·	·
COc1cc(/C=N/NC(=O)NC2CCCCC2)ccc1O	0%	-1%	14*	3%	26%	43*
CCOC(=O)C(=O)Nc1nc(-c2ccccc2)c(-c2ccccc2)o1	15%	-12%	-3	-4%	72%	-2
c1ccc(COC[C@@H]2CO2)cc1	2%	·	-1	·	·	5
Cn1cccc1-c1nc2ccc(NC(=O)c3cccs3)cc2[nH]1	-11%	-8%	26*	1%	12µM*	62
CCO[C@@H]1OC(C(=O)N2CCN(Cc3ccc4c(c3)OCO4)CC2)=C[C@H](c2cn(C(C)=O)c3ccccc23)[C@H]1CCCO	-17%	-15%	-2	1.3µM*	4.1µM*	-10
CCn1ncc(Cl)c1C(=O)NC(=S)Nc1ccccc1Br	·	-42%	33*	-9%	?	21
Cc1cc(NC(=O)c2ccc(F)cc2)no1	10%	8%	33*	74%	5%	91*
O=C(c1cnn2c(C(F)F)cc(-c3ccccc3)nc12)N1CCN(Cc2ccc3c(c2)OCO3)CC1	8%	-4%	-5	4.7µM*	?	-11
Cc1ccccc1C(=O)N1CCC(C(=O)NC2CCCC2)CC1	-6%	11%	-4	3%	100%	-8
SMILES	Giardia FBPA inh	NS1 inh	Cycloheximide cs	Pf growth 48h	Pf growth 96h	Shiga inhibitor
CC(=O)[C@H]1[C@H](C#N)CC2C3CC=C4C[C@@H](O)CCC4(C)C3CCC21C (stereo partly drawn)	3%	·	-1	·	·	-4
COc1ccc(CN2CCN(CCc3ccccc3)C(CCO)C2)c(Cl)c1OC (stereo not drawn)	11%	-6%	-1	?	-16%	-9
CSc1nc(-c2ccco2)nn1S(=O)(=O)c1ccccc1	11%	3%[9.22 µM]	-2	7%	6%	-4
COc1ccc(Nc2nc(C)nc3c2oc2ccccc23)c(OC)c1	-29%	2%	-1	4%[0.00184 µM]	11%	-2
Cc1cc(C)c(Nc2ncccc2C(=O)O)c(C)c1	-3%	1%	-2	9%	16%	-19
Cc1cc(OCC(=O)OCC(=O)N(C)c2c(N)n(Cc3ccccc3)c(=O)[nH]c2=O)ccc1Cl	·	·	·	2%	30%	·
O=C(N/N=C/c1ccccc1)NC1CCCCC1	13%	-10%	31*	59%	33%	46
CC(=O)c1cccc(NC(=O)Nc2ccc3c(c2)OCO3)c1	·	9%	38*	118%	43%	88*
O=C(c1ccoc1)N1CCCC(Nc2ccc(F)c(F)c2)C1 (stereo not drawn)	·	13%	8	-3%	-3%	-32
Cc1nn(-c2ccccc2)c(C)c1/C=N/NC(=O)c1cc(O)cc(O)c1	23%	-2%	-2	?	?	-4
CN(N=O)C(=O)N[C@H]1C(O)C(O)C(CO)O[C@@H]1O (stereo partly drawn)	6%	·	·	·	·	·
Cn1c(=O)c(=O)n(C)c2cc(S(=O)(=O)Nc3ccc4c(c3)OCCO4)ccc21	-22%	-4%	62*	3.3µM*	36%	115*
COc1ccc(C(=O)Nc2ccc(C(=O)N3CCC(C)CC3)cc2)cc1OC	10%	-4%	-3	?	2.6µM*	30
COc1cc2[nH]c(C(=O)N3CCN(c4ccccc4F)CC3)cc2c(OC)c1OC	23%	-12%	-2	?	?	-2
COc1ccc(Oc2nnc(C)c3ccccc23)cc1	0%	-31%	46*	·	195%	42
CC(=O)c1cccc(CN2CCCC(CCC(=O)NCc3ccc(C)o3)C2)c1 (stereo not drawn)	-8%	-4%	-2	?	10%	3
O=C(CNC(=O)c1ccccc1)N/N=C/c1ccccc1Cl	0%	·	14	12%	?	59
CN(C)c1ccc(/C=C2\SC(N3CCCCC3)=NC2=O)cc1	-2%	-9%	41*	52%	4.1µM*	·
CCN1CCN(C(=O)/C=C/c2ccc3c(c2)OCO3)CC1	4%	-3%	16	16%	-16%	19
COc1ccccc1N1CSC2=C(C#N)C(c3ccc(SC)cc3)CC(=O)N2C1 (stereo not drawn)	5.6µM*	18%	-3	·	-4%	-9
CC(C)(C)NC(=O)[C@@H]1C[C@H]2CCCC[C@@H]2CN1C[C@H](O)[C@H](Cc1ccccc1)NC(=O)[C@@H](CC(N)=O)NC(=O)c1ccc2ccccc2n1	0%[21.7 µM]	·	·	·	·	·
CN(C)c1ccc(Nc2nc(-c3cccnc3)cs2)cc1	-5%	2%	52*	·	·	59*
COc1cccc2sc(N(CCN(C)C)C(=O)/C=C/c3cccs3)nc12	0%	·	-14	-28%	?	-28
O=C(c1ccco1)N1CCN(C(=S)NCc2ccc(F)cc2)CC1	9%	4%	1	8%	47%	-5
O=C(O)/C=C/C(=O)Nc1cc(F)ccc1F	11%	2%	-2	-1%	-1%	-14
COc1ccc(NC(=O)CN(C)C(=O)c2cn(-c3ccccc3)nc2-c2ccc(F)cc2)cc1	·	·	·	12µM*	?	·
